This passage reports survival results from PubChem BioAssay AID463173 (ICCB-Longwood Screening Facility, Harvard Medical School, 2010).

Screen size: about 52,000 compounds; about 4,300 (8.3%) were called active. Rule as the data show it: active = survival mostly below about 52% (no sharp cut-off); inactive = mostly above about 56%. Many of the other results were omitted from the sample, so actives are more common in it than they were.

The test system of this assay is DeltatarO mutant. Description: growth inhibition of S. aureus wild type versus tarO mutant, primary screen, teichoic acid synthesis inhibitors, RN4220, OD600 (AID 463173). The note with it: OD600, 18 h, hits give low values, screened at 18.75 µg/mL (by protocol).
Consider `COc1ccc(CCNc2nc3cc(OC)c(OC)cc3c3nc(-c4cccnc4)nn23)cc1OC`, for which the survival is 117% (inactive).

Turning to `COc1cc(OC)cc(C(=O)N2CCN(C(=O)COc3ccc(C)cc3)CC2)c1`, the survival was 57% (inactive).

`COc1cccc(-n2c(=O)c3sc4ccccc4c3n(CC(=O)Nc3ccc(F)cc3F)c2=O)c1`: the survival was 64% (inactive).

Take `Cc1ccc(C(c2sc3nc(-c4ccco4)nn3c2O)N2CCC3(CC2)OCCO3)cc1` (stereo not drawn): the survival was 78% (inactive).

Consider `Cc1cccc(-n2c(=O)c3c4c(sc3n3cnnc23)CCCC4)c1`, for which the survival was 72% (inactive).

As to `O=C(CSCc1ccccc1Cl)N1CCN(c2ccc(F)cc2)CC1`, the survival was 46% (active).

Take `Cc1ccc(Cl)cc1N1CCN(C(=O)c2cc3c(=O)n(C)c4ccccc4c3s2)CC1`: the survival was 56% (inactive).

Regarding `CCOc1ccc(NC(=O)c2cc3c(s2)-c2ccccc2OC3)cc1`, the survival was 95% (inactive).

As for `C=CCSc1nnc(-c2ccccc2)n1-c1ccccc1`, the survival was 103% (inactive).

Turning to `CC(=O)c1ccc(NC(=O)CSc2ccc(-c3cccs3)nn2)cc1`, the survival is 126% (inactive).

Take `CCOc1ccc(OCC)c(Nc2cc(C)nc3nc(-c4ccco4)nn23)c1`: the survival is 17% (active).

For the compound `COc1ccc(CNC(=O)Cn2nc3c(cc2=O)CCCC3)cc1`, the survival is 46% (active).

Turning to `CCOC(=O)c1c(C)[nH]c(C)c1S(=O)(=O)N(C)CC(=O)Nc1ccc(C)cc1Br`, the survival is 72% (inactive).

Consider `Cc1ccc2oc(=O)n(Cc3ccccc3Cl)c2c1`, for which the survival is -3% (active).

For `CCCN(C(=O)CCc1nc(-c2ccc(OC)cc2)no1)c1ccccc1F`, the survival is 3% (active).

Consider `Cc1ccc(-c2nc3sc(CCNC(=O)c4ccco4)c(C)n3n2)cc1`, for which the survival is 87% (inactive).

As to `CCOc1ccc(S(=O)(=O)N2CCC(N3CCN(Cc4ccc(C)cc4)C(=O)C3=O)CC2)cc1`, the survival was 77% (inactive).

For the compound `N#CC(C#N)=Cc1ccc(-c2ccc3c(c2)COC3=O)o1`, the survival is 90% (inactive).

For the compound `Cc1cc(C)c(NS(=O)(=O)c2ccc3c(c2)NC(=O)CCS3)c(C)c1`, the survival is 76% (inactive).

Regarding `Cc1cc(NC(=O)C2CCN(S(=O)(=O)c3ccc(Br)s3)CC2)ccc1Br`, the survival was 79% (inactive).

For `COc1ccc2c(CNCc3cccs3)c(C(=O)O)n(Cc3cccc(F)c3)c2c1`, the survival is 72% (inactive).

Take `COc1ccc(-c2nc3c(c(SCC(=O)Nc4cc(C)cc(C)c4)n2)Cc2c(CO)cnc(C)c2O3)cc1`: the survival is 80% (inactive).

Turning to `O=C(CN1C(=O)COc2ccc(S(=O)(=O)N3CCOCC3)cc21)N1CCN(c2cccc(C(F)(F)F)c2)CC1`, the survival is 93% (inactive).

Regarding `COc1cc(OC)c(NC(=O)N2CCC(CN3CCCC3)CC2)cc1Cl`, the survival is 84% (inactive).

Consider `O=C(Nc1cc(F)ccc1F)c1ccc(CN2CC(=O)N3CCCCC3C2=O)cc1` (stereo not drawn), for which the survival was 92% (inactive).

In the case of `CC(C)CC(=O)Nc1nnc(S(=O)(=O)N(CC(C)C)c2ccccc2)s1`, the survival is 111% (inactive).

Turning to `Cc1ccc(NC(=O)Cn2c(-c3cncs3)nc3ccccc32)c(Br)c1`, the survival was 63% (inactive).

In the case of `Cc1ccc(Cl)cc1NC(=O)Cn1c(=O)c(CNc2ccccc2)cc2cc3c(cc21)OCCO3`, the survival is 95% (inactive).

Consider `Fc1ccc(Nc2c(-c3ccco3)nc3ccccn23)cc1`, for which the survival is 53% (inactive).

Consider `COc1ccc(OC)c(NS(=O)(=O)c2ccc(Br)s2)c1`, for which the survival was 37% (active).

For the compound `O=[N+]([O-])c1cc(-c2nc(-c3cccnc3)no2)ccc1NCc1ccccc1`, the survival is 63% (inactive).

On to `CCOC(=O)c1c(C)oc2nc(C)nc(Nc3ccc(C)c(Cl)c3)c12`, for which the survival is 89% (inactive).

Take `Cc1nc2c(c(C)nn2-c2ccccc2)c(C)c1CCC(=O)NCCc1ccccc1`: the survival is 58% (inactive).

Consider `CC1CCN(S(=O)(=O)c2cc(C(=O)N3CCN(c4ccccc4F)CC3)n(C)c2)CC1`, for which the survival was 70% (inactive).

`COc1cc(OC)c(NC(=O)CCCn2nc(C)c3c(C)n(-c4ccccc4)nc3c2=O)cc1Cl`: the survival was 32% (active).

In the case of `Cc1ccc(NC(=O)C2Cc3ccccc3N2C(=O)c2ccccc2)cc1Cl` (stereo not drawn), the survival is 78% (inactive).

For `CCc1ccccc1NC(=O)Cn1c(=O)n(Cc2ccc(OC)cc2)c(=O)c2oc3ccccc3c21`, the survival is 70% (inactive).

With `CCOc1ccc(N(C(=O)c2ccc(OC)cc2)S(=O)(=O)c2ccc3c(c2)n(C)c(=O)n3C)cc1`, the survival was 37% (active).

With `COc1ccc(-c2cn3c(n2)sc2cc(C(=O)NC4CCCCCC4)ccc23)cc1`, the survival was 73% (inactive).

Turning to `CC(C)c1ccc(NC(c2nnc(-c3ccccc3)o2)c2ccc(F)cc2Cl)cc1` (stereo not drawn), the survival was 84% (inactive).

Regarding `CCOC(=O)c1c(C)n(C(=O)c2ccco2)c(=O)n1C(=O)c1ccco1`, the survival is 73% (inactive).

Take `Cc1cccc(NC(=O)C(=O)NCCc2csc(-c3ccc(F)cc3)n2)c1C`: the survival is 83% (inactive).

Turning to `O=c1c2sccc2n(Cc2cc(=O)n3ccccc3n2)c(=O)n1-c1cc(F)ccc1F`, the survival was 69% (inactive).

On to `COc1cc(CNC(=O)c2ccc3nc(CCc4ccccc4)oc3c2)cc(OC)c1OC`, for which the survival is 80% (inactive).

On to `CCc1[nH]nc2c1C1(C(=O)N(CC)c3ccccc31)C(C#N)=C(N)O2` (stereo not drawn), for which the survival is 78% (inactive).

Regarding `Cc1nc(-c2ccccc2)sc1-c1ccc(SCC(=O)Nc2cccc(C(F)(F)F)c2)nn1`, the survival is 41% (inactive).

For `CCOc1ccc(NS(=O)(=O)c2ccc3[nH]cc(C(=O)NCC4CCCO4)c(=O)c3c2)cc1` (stereo not drawn), the survival was 87% (inactive).

As to `Cc1ccc(C(C)C)cc1S(=O)(=O)Nc1ccccn1`, the survival is 101% (inactive).

Consider `CCCN(CCC)CCCNC(=O)Cn1ncc2c3ccccc3n(Cc3ccccc3F)c2c1=O`, for which the survival is 129% (inactive).

As to `O=C(CSc1nnc(COc2ccc(Cl)cc2)o1)Nc1ccccc1`, the survival was 51% (inactive).

For the compound `COc1ccc(N2CCN(CNC(=O)c3ccccc3)CC2)cc1`, the survival was 95% (inactive).

For `CC(=O)N1c2ccccc2C(=O)C1N1CCN(c2ccccc2)CC1` (stereo not drawn), the survival is 85% (inactive).

For `COc1cc(CN(C(=O)c2ccccc2F)C2CCS(=O)(=O)C2)cc(OC)c1OC` (stereo not drawn), the survival is 46% (inactive).

As to `O=C(C1CCCN(S(=O)(=O)c2cccc3nsnc23)C1)N1CCN(c2ccccc2Cl)CC1` (stereo not drawn), the survival was 107% (inactive).

As to `COc1ccc(Br)cc1CNC(=O)c1cc(=O)[nH]c2ccc(S(=O)(=O)N3CCCCC3)cc12`, the survival is 84% (inactive).

On to `CCN(CC)c1ccc(C(=O)N2CCC(c3ccncc3)CC2)cc1`, for which the survival was 88% (inactive).

Turning to `CCOc1nc(NCCO)nc(NCCC2=CCCCC2)n1`, the survival was 67% (inactive).

Take `Cc1ccc(-c2nc3n(n2)C(=O)CC(c2ccc(C)cc2)S3)cc1` (stereo not drawn): the survival was 90% (inactive).

In the case of `Cc1cccc(OCC(=O)N2CCC(c3nc4ccccc4o3)CC2)c1C`, the survival is 81% (inactive).

As to `Cc1ccc(-n2c(=O)c3c(C)c(C)sc3n(Cc3ccc(F)cc3Cl)c2=O)cc1C`, the survival was 38% (active).

As to `CCOc1ccccc1C(=O)Nc1c(C(=O)Nc2ccc(F)cc2)oc2ccccc12`, the survival was 83% (inactive).

As to `CCN(c1ccc(Cl)cc1)S(=O)(=O)c1nnc(NC(=O)c2ccccc2C)s1`, the survival is 8% (active).

As for `CC(C)CNC(=O)C1CCN(S(=O)(=O)c2ccc(-n3cnnn3)cc2)CC1`, the survival is 86% (inactive).

On to `COc1ccc(OC)c(NC(=O)Cn2cc(C(=O)c3cccs3)c3ccccc32)c1`, for which the survival is 50% (inactive).

`COc1ccc(N2CCN(c3oc(-c4ccc(COc5cccc(C)c5)o4)nc3C#N)CC2)cc1`: the survival is 102% (inactive).

In the case of `Cc1ccc2c(Sc3ccccc3)c(C(=O)NCc3ccccc3F)[nH]c2c1`, the survival was 90% (inactive).

For `CCOc1ccc(OCC)c(NC(=O)C2CCCN(S(=O)(=O)c3cc(Br)cc4c3N(C(=O)CC)CC4)C2)c1` (stereo not drawn), the survival was 100% (inactive).

`O=C(CSc1nc2c(oc3ccccc32)c(=O)[nH]1)Nc1cccc(Cl)c1`: the survival was 37% (active).

For `CCC(C(=O)NC1CCCC1)N(C(=O)Cn1nnc(-c2ccc(C)cc2)n1)c1ccc2c(c1)OCCO2` (stereo not drawn), the survival is 90% (inactive).

As to `CCN(C(=O)CSc1nc2ccccc2[nH]1)c1ccccc1`, the survival is 85% (inactive).

In the case of `O=S(=O)(c1ccc(OC(F)(F)F)cc1)N1CCC(c2nc3ccccc3s2)CC1`, the survival is 65% (inactive).

As for `O=c1cc2nc(-c3ccccc3F)nc(SCc3ccc(Br)cc3)n2[nH]1`, the survival was 0% (active).

Take `Cc1c(Cl)cccc1Nc1nc2ccc(C(=O)c3ccccc3)cc2n2cnnc12`: the survival is 77% (inactive).

With `CC1N=C2c3ccccc3N=C(SCC(=O)NCCc3ccccc3)N2C1=O` (stereo not drawn), the survival was 52% (active).

With `COc1cccc(NC(=O)c2sc3nc(C)c(C(=O)Nc4ccc(C)cc4C)c(-c4ccc(C)o4)c3c2N)c1`, the survival was 39% (active).

`COc1ccc(CCn2c(=O)c3cccnc3n(CC(=O)Nc3ccc(C)cc3C)c2=O)cc1OC`: the survival is 78% (inactive).

As to `CCC(C)NC(=O)c1ccc2nc(Cc3ccc(OC)cc3)oc2c1` (stereo not drawn), the survival was 76% (inactive).

On to `O=c1[nH]c2nonc2nc1/C=C(\O)c1ccccc1`, for which the survival is 15% (active).

In the case of `Cc1ccc(-c2cc(C(=O)O)n(Cc3ccccc3)n2)cc1`, the survival is 67% (inactive).

As to `Cc1cc(C)c2sc(N(Cc3cccnc3)C(=O)CCS(=O)(=O)c3ccccc3)nc2c1`, the survival is 89% (inactive).

With `Cc1c(-c2cccc(NC(=O)C(C)(C)C)c2)nc2ncccn12`, the survival is 79% (inactive).

As to `CCCCNS(=O)(=O)c1ccc(N2CCCCS2(=O)=O)cc1`, the survival is 66% (inactive).

As to `Cc1ccc2c(c1)-c1c(c(C(=O)NCCc3ccccc3)nn1C)CS2`, the survival was 37% (active).

Take `Cc1ncc(CO)c2c1Oc1nc(-c3ccccc3)nc(SCC(=O)N3CCCCC3)c1C2`: the survival was 85% (inactive).

For the compound `Cc1ccc(Cl)cc1Nc1nn2c(=O)c3ccc(C(=O)NC(C)c4ccccc4)cc3nc2s1` (stereo not drawn), the survival is 105% (inactive).

Take `Cc1ccc(NC(=O)Cn2cc(S(=O)(=O)N3CCC(C)CC3)c3ccccc3c2=O)c(Br)c1`: the survival is 84% (inactive).

For `COc1ccc(-c2noc(CSc3nc4ccc(C)cc4[nH]3)n2)cc1`, the survival was 39% (active).

Turning to `COc1cccc(-c2cc(C(=O)NCc3ccccc3)no2)c1`, the survival is 45% (active).

Turning to `CCOC(=O)c1c(-c2ccccc2)oc2ccc(NS(=O)(=O)c3ccc(C(C)C)cc3)cc12`, the survival is 70% (inactive).

With `COc1ccc(-c2cc(C)nc3c(-c4ccc(OC)c(OC)c4)c(C)nn23)cc1`, the survival was 63% (inactive).

Take `CCc1ccc2oc(C(=O)NCc3ccccc3)cc(=O)c2c1`: the survival was 66% (inactive).

As to `O=C(Nc1ccccc1C(=O)N1CCOCC1)C1COc2ccccc2O1` (stereo not drawn), the survival is 95% (inactive).

Regarding `COc1ccccc1NC(=O)c1cn(-c2ccccc2)nc1-c1ccccc1`, the survival was 95% (inactive).

On to `Cc1ccccc1C1=CCN(c2ncc(NC(=O)c3ccc(Cl)cc3)cc2C(=O)O)CC1`, for which the survival was 95% (inactive).

For `Cc1ccc(Cl)cc1N1CCN(C(=O)C2CCN(Cc3nc(-c4cccc(Cl)c4)oc3C)CC2)CC1`, the survival is -8% (active).

With `COc1cc(-c2noc(-c3ccc(NCc4ccccc4)c([N+](=O)[O-])c3)n2)cc(OC)c1OC`, the survival was 79% (inactive).

`CC(=O)N1CCC2(CC1)OC(=O)C(C)=C2C(=O)NCc1ccc(Cl)cc1`: the survival was 58% (inactive).

Consider `Cc1cc(-c2ccccc2)n2nc(-c3cccc(Br)c3)cc2n1`, for which the survival is 14% (active).
